# The list is not random: actives were taken first. Their share in the collection is about 3.3%.
# SMARCA2 act – increases SMARCA2 function in MMTV reporter cells; MG213 cells, MMTV-luciferase reporter, dexamethasone, overnight; activation, % at 9.1 µM; 370,000 tested, 1% active; AID 652017; in the data active means activation above about 7.8%;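 further: 0% = vehicle wells and 100% = reference activator wells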
# esBAF inh – SWI/SNF esBAF complex inhibition; 350,000 tested, 2% active; AID 602393; mouse ES cells, Bmi1-luciferase knock-in reporter, 24 h; 100% = twice the neutral-well signal; reporter increase, % at 12.5 µM; in the data active means activation above about 40%; inconclusive means no clear call, values can overlap the other calls;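 further: 0% = median of the plate's neutral control wells and 100% = double that signal; a rise in the Bmi1 reporter signal indicates esBAF inhibition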
# Gli-Sufu block – Gli-Sufu pathway antagonism. AID 588413. Sufu-KO-LIGHT fibroblasts, Gli luciferase reporter luminescence. 340,000 tested, 0.74% active. inhibition, % at 5 µM;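 active means inhibition above about 55%, limit read from the data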;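 further: 0% = DMSO-treated cells and 100% = wells with medium but no cells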
# 697 NFkB inh – inhibitors of the PMA/ionomycin-induced NF-kB reporter in 697 B cells; 697 B-cell NF-kB luciferase reporter, 16 h; 330,000 tested, 0.33% active; inhibition, % at 4 µM; in the data active means inhibition above about 35%
# Jurkat NFkB inh – lowers PMA/ionomycin-induced NF-kB signal in Jurkat cells. inhibition, % at 4 µM. 330,000 tested, 0.53% active. PMA/ionomycin-induced NF-kB luciferase reporter, luminescence; in the data active means inhibition above about 50%
# SMARCA2 act conf – SMARCA2 activation, confirmation screen | 3,500 tested, 30% active | shares compounds with SMARCA2 act | MG213 cells, MMTV-luciferase with dexamethasone, luminescence, overnight; MG213 cells expressing E1A, Rb sequestered; DMSO wells 0%, reference activator 100% | activation, % at 9.1 µM;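 active means activation above its plate's cutoff, the mean activation of tested wells plus 3 SD, cut at about 7.9% in these data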
# GAL4-VP16 Luc – counter-screen for SMARCA2 activators: GAL4-VP16 luciferase reporter activation; shares compounds with SMARCA2 act; HEK293 GAL4-VP16 pG5luc reporter, luciferase luminescence; scaled: DMSO wells 0%, SAHA wells 100%; activation, % at 9.1 µM; 3,500 tested, 41% active; AID 686939;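 active means activation above the solvent-only control well mean plus 3 SD, averaged across control plates, cut at about 5.2% in these data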
# * hit, by the source's call; ? = inconclusive; / = no result given.
SMILES,SMARCA2 act,esBAF inh,Gli-Sufu block,697 NFkB inh,Jurkat NFkB inh,SMARCA2 act conf,GAL4-VP16 Luc
Cn1cccc1C(=O)OCc1cc(-c2ccco2)on1,8.4*,83*,-38,-67,-75,4,5.4*
O=C1c2ccccc2C(=O)N1c1ccc(Cl)cn1,8.1*,-6,-37,-74,-3,3,0
O=C(OCC(=O)N1CCCCC1)c1ccccc1SCC(=O)N1CCCCC1,1,7,-2,6,8,/,/
CO[C@@H]1CN(C)C(=O)c2ccc(NS(=O)(=O)c3ccccc3C)cc2OC[C@H](C)N(S(C)(=O)=O)C[C@H]1C,/,-2,/,/,/,/,/
O=C(N/N=C/C(Cl)=C\c1ccccc1)c1cnccn1,0,/,-14,-28,-8,/,/
C[C@H]1CCCCO[C@@H](CN(C)Cc2ccc(C(F)(F)F)cc2)[C@@H](C)CN([C@@H](C)CO)C(=O)c2cc(NC(=O)CCCN(C)C)ccc2O1,/,6,/,/,/,/,/
O=C(Nc1ccc2c(c1)OCO2)N[C@H]1C=C[C@H](CC(=O)N2CCN(c3ccccc3)CC2)O[C@@H]1CO,/,6,/,/,/,/,/
O=c1nc(N/N=C/C=C/c2ccccc2)cn[nH]1,12*,/,-35,-53,-50,12*,6.7*
CC(C)=CCNc1ncnc2c1c(C#N)cn2C1OC(CO)C(O)C1O (configuration not stated),41*,/,22,/,/,59*,0
Cc1ccc(S(=O)(=O)Nc2nc3ccccc3nc2NCc2ccco2)cc1,8.7*,92*,-2,-138,-65,22*,19*
COc1ccc(C(=O)OCC(=O)c2ccc3c(c2)NC(=O)CO3)cc1[N+](=O)[O-],4,-8,7,3,5,/,/
OCCNCc1ccc(-c2ccccc2)cc1,8.2*,/,-3,5,15,1,0
Nc1ccc(C(=O)N/N=C/c2sc(N3CCOCC3)nc2-c2ccccc2)cc1,1,/,2,30,3,/,/
N#C/C(=C\c1ccc[nH]1)C(=O)Nc1ccccc1[N+](=O)[O-],11*,63*,-29,-24,-50,14*,6.1*
COc1cccc(C(=O)Nc2ccc(NC(=O)C3CC3)cn2)c1,8.4*,/,-50,12,-77,-1,8.2*
CCCNC(=O)N1[C@H](CN(C)C(C)=O)[C@H](c2ccc(C3=CCCC3)cc2)[C@@H]1CO,/,4,/,/,/,/,/
C[C@H](CO)N1C[C@H](C)[C@@H](CN(C)C)Oc2ncc(-c3ccccc3F)cc2C1=O,/,-2,/,/,/,/,/
O=C(COC(=O)c1cc(Br)c(Br)s1)NCCC1=CCCCC1,9.3*,-5,1,12,-19,-3,2
C[C@H](NC(=O)C[C@@H]1CC[C@@H]2[C@H](COC[C@H](O)CN2C(=O)Nc2cc(Cl)cc(Cl)c2)O1)c1ccccc1,/,0,/,/,/,/,/
c1ccc(Cn2ccnc2C2OCCO2)cc1,5,/,/,/,/,/,/
O=C(NC1=NCCS1)c1cccc(Br)c1,12*,48*,-62,-134,-109,17*,7.0*
COCC#Cc1ccc2c(c1)O[C@H](CN(C)S(=O)(=O)c1cccc(F)c1)[C@@H](C)CN([C@@H](C)CO)S2(=O)=O,/,10,/,/,/,/,/
O=C(Nc1ccccn1)C(=O)Nc1ccccn1,11*,/,-46,-116,-20,6,8.5*
COc1ccc(-c2cc(NC=O)c3ncc(-c4cc(OC)c(OC)c(OC)c4)n3c2)cc1,1,-3,/,/,/,/,/
Cc1ccc(-n2nc3c(c2NC(=O)c2cccs2)CS(=O)(=O)C3)cc1,14*,-1,8,-3,0,1,0
SMILES,SMARCA2 act,esBAF inh,Gli-Sufu block,697 NFkB inh,Jurkat NFkB inh,SMARCA2 act conf,GAL4-VP16 Luc
Cc1ccccc1NC(=O)/C(C#N)=C/c1ccc[nH]1,9.5*,24,-8,-13,-26,1,5.3*
O=C([C@H]1[C@H](CO)[C@H]2Cn3c(ccc(/C=C/c4ccccc4)c3=O)[C@H]2N1CC1CC1)N1CCOCC1,/,4,/,/,/,/,/
CC1CCCC(C)N1CCCNC(=O)CN1C(=O)c2cccnc2Oc2ccc(Cl)cc21 (configuration not stated),8.9*,-6,-18,-5,-19,-1,1
CC(CN1C(C)CCCC1C)OC(=O)c1ccccc1Br (configuration not stated),8.4*,-4,18,-1,7,2,0
COc1cccc(NC(=O)CN2C(=O)c3cccnc3Oc3ccc(Cl)cc32)c1,8.3*,17,-2,-9,-7,1,0
COc1cccc(/C=C/C(=O)c2c(O)cc(C)oc2=O)c1O,2,6,4,-3,-7,/,/
CS(=O)(=O)N(CC(=O)N1CCCCCC1)c1ccc2c(c1)OCCO2,8.0*,1,-46,-1,2,-3,1
O=C(O)c1cc(-c2ccc3ccccc3n2)nc2ccccc12,13*,-14,-25,-44,22,3,7.7*
Cc1ccc(/C(N)=N/OC(=O)c2ccc3ccccc3c2)cc1,4,/,-33,-111,-55,/,/
Cc1noc(C)c1NC(=O)N(C)C[C@H]1Oc2ccc(NC(=O)C3CC3)cc2CC(=O)N([C@H](C)CO)C[C@@H]1C,/,6,/,/,/,/,/
CC1(C(=O)NS(=O)(=O)Cc2ccccc2)CCN1C(=O)Cc1ccc(-c2ccccc2)cc1 (configuration not stated),8.3*,2,/,/,/,-5,0
CN(C)c1ccc(/C=C/c2cccc[n+]2[O-])cc1,1,10,-35,-34,-30,/,/
Cc1noc(C)c1NC(=O)Nc1ccc2c(c1)C(=O)N([C@@H](C)CO)C[C@H](C)[C@H](CN(C)C(=O)Nc1ccc(F)cc1)O2,/,3,/,/,/,/,/
c1ccc2nc3c(nc2c1)c1ccccc1n3CCN1CCOCC1,11*,/,27,-56,-96,7.9*,4
O=C(Cc1cccs1)NCc1cccs1,/,6,-6,20,9,/,/
CCc1ccc(NC(=O)c2cc(-c3cccs3)on2)cc1,2,39,-12,-6,-64,/,/
CCOc1ccccc1NS(=O)(=O)c1ccc(OC)c(OC)c1,-2,-9,3,15,3,/,/
O=C(C[C@@H]1C[C@@H]2c3cc(NC(=O)NC4CCCC4)ccc3O[C@@H]2[C@@H](CO)O1)NCc1ccc(Cl)cc1,/,-1,/,/,/,/,/
C[C@@H]1CN([C@@H](C)CO)C(=O)Cc2cc(NC(=O)CCCN(C)C)ccc2O[C@H]1CN(C)C(=O)Nc1ccc(F)cc1,/,0,/,/,/,/,/
COc1ccc(-n2nc(C(=O)NCC(=O)N3CCN(c4ccccn4)CC3)c3ccccc3c2=O)cc1,11*,/,-62,-49,-19,6,2
CN(CCCNC(=O)CCCOc1cc(=O)n(C)c2ccccc12)Cc1ccccc1,9.6*,-3,20,19,4,2,3
